PubChem BioAssay AID485270 (The Scripps Research Institute Molecular Screening Center, 2010)
Out of some 330,000 compounds screened, about 5,800 (1.8%) were called active. Cut-off read from the data, not from the text of the source: active = inhibition mostly above about 38% (no sharp cut-off); inactive = mostly below about 40%. The entries come from a sample that favours actives as a whole.

Biological target: Orexin/Hypocretin receptor type 1 (Homo sapiens) (UniProt O43613)
Test: blocks the human orexin 1 receptor (AID 485270);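 note: 0% = agonist challenge alone and 100% = reference antagonist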
Conditions: OX1R-expressing cells, FRET antagonist read-out; at 6.6 µM; hits give high values

Sequence of Orexin/Hypocretin receptor type 1 (Homo sapiens) (O43613 whole entry, looked up): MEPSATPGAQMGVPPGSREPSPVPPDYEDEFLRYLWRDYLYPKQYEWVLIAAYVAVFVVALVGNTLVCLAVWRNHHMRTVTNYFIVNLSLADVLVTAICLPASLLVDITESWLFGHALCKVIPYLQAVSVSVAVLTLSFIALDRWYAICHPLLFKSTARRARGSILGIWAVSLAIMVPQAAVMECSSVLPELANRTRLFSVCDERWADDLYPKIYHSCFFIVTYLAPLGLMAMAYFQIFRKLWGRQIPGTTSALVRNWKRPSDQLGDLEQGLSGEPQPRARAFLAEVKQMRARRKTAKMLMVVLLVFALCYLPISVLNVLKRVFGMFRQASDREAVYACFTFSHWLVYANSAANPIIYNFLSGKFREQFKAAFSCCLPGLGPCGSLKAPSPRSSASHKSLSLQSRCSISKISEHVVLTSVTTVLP

inhibition, active:
CC(C)N(Cc1ccccc1)C(=O)COC(=O)c1ccccc1SCC(=O)N1CCCC1 60.6%
Cc1cc(NC(=O)CSc2nccn2-c2ccc([N+](=O)[O-])cc2)no1 70.4%
C=CCn1c(SCC(=O)Nc2nc3ccccc3s2)nnc1-c1ccccc1O 53%
COc1ccc(S(=O)(=O)NC(C)c2ccccc2)cc1C(=O)N1CCCCC1 (stereo unspecified) 78.9%
CC(=O)c1cccc(NC(=O)C2CCCN2S(=O)(=O)c2cccc3nsnc23)c1 (stereo unspecified) 110%
O=C(NC(Cc1c[nH]c2ccccc12)C(=O)N/N=C/c1ccc(Br)cc1)c1cccs1 (stereo unspecified) 68.7%
CC(=O)c1ccc(-c2nnc(CCC(=O)N(C)Cc3cnc4ccccn34)o2)s1 40.1%
COc1ccc(-c2csc3nc(-c4ccccc4F)oc(=O)c23)cc1OC 46.9%
CCOc1ccc(/C=C/C(=O)OCC(=O)c2ccccc2OC)cc1OC 62.2%

inhibition, inactive:
CN(c1ccccc1)S(=O)(=O)c1cc(C(=O)N2CCN(c3ncccn3)CC2)ccc1Cl 4.83%
COc1cccc2sc3cc(NCC[C@@H]4CCCN4C)ccc3c(=O)c12 20.1%
O=C(CN1CCCC1)N1CCN(c2ccccc2)CC1 3.2%
COc1ccc(CNC(=O)C[C@H]2C[C@H](C(=O)N3CCOCC3)[C@@]3(CCC4CCCC4)c4[nH]c5ccc(Cl)cc5c4CCN3C2=O)cc1OC 0.33%
CCN(CC)c1ccc(NC(=O)c2ccc(Cl)nc2)cc1 17.1%
O=C1N[C@H](Cc2c[nH]c3ccccc23)COC(=O)[C@H](Cc2ccc(F)cc2)C/C=C\C[C@H]1CC(=O)N(CCO)Cc1ccccc1 -2.83%
COc1ccc(NC(=O)N(C)C[C@H]2Oc3ccc(NC(=O)C4CC4)cc3C(=O)N([C@H](C)CO)C[C@@H]2C)cc1 9.29%
CC1=NN(c2ccccc2)C(=O)C1C(=O)c1ccc([N+](=O)[O-])cc1 (stereo unspecified) 33.4%
CC(Sc1ccccc1F)C(=O)Nc1cccc(S(=O)(=O)N2CCOCC2)c1 (stereo unspecified) 9.63%
CC1CN(C(=O)c2ccccc2NS(=O)(=O)c2cccc([N+](=O)[O-])c2)CC(C)O1 (stereo unspecified) 27.1%
Cc1c(NC(=S)Nc2ccccc2)c(=O)n(-c2ccccc2)n1C 6.12%
CC(CNC(=O)Cn1cnc2c(OCc3ccccc3)ncnc21)c1ccccc1 (stereo unspecified) 3.56%
Cc1ccc(OCC(=O)Nc2ccccc2C(=O)NC2CC2)cc1 7.7%
CC(C)NC(=O)Nc1cccc2c1O[C@H](CN(C)S(=O)(=O)c1cccs1)[C@@H](C)CN([C@H](C)CO)C2=O -2.12%
COc1ccc(CNC(=O)C2CCN(C(=O)c3ccco3)CC2)cc1 14.6%
C=CCn1c(SCn2nnc3ccccc3c2=O)nnc1-c1ccc(Cl)cc1 25%
O=C(OCc1ccc([N+](=O)[O-])cc1)c1ccccn1 5.7%
Cc1cccn2c(=O)c3cc(C(=O)NCC4CCCO4)c(=N)n(Cc4ccc(F)cc4)c3nc12 (stereo unspecified) 41.5%
CNC(=O)c1cc2c(ccc3ccccc32)oc1=N 50.1%
CC(=O)c1c(C)[nH]c(C(=O)COC(=O)CCOc2ccc(C)cc2)c1C 11.2%
Cc1c(C(=O)N2CC(C)OC(C)C2)sc2nc(-c3ccccc3)cn12 (stereo unspecified) 19.5%
CCOC(=O)C1=CN(Cc2ccc(Br)cc2)S(=O)(=O)N(C)C1C (stereo unspecified) 6.18%
CCOc1cc(NC(=S)NCCCOC)c(OCC)cc1NC(=O)c1ccco1 11.1%
O=C1OC[C@@H]2CCCN2C(=O)[C@H](CC(=O)N(CCO)Cc2ccccc2)C/C=C\CC[C@@H]1Cc1ccc(F)cc1 4.88%
c1ccc(-c2nnc(SCc3nc4ccccc4[nH]3)o2)cc1 16.7%
CC1CCN(C(=O)COC(=O)c2cc(=O)[nH]c3ccccc23)CC1 3.71%
CN(Cc1ccccc1)C(=O)COC(=O)/C=C/c1ccc2c(c1)OCO2 4.7%
COc1ccc2nc3n(c(=O)c2c1)-c1cc(C)ccc1C(=O)NC3Cc1ccc(O)cc1 (stereo unspecified) 4.12%
CCOCCCNc1nc(-c2ccccc2)nc2ccccc12 13.2%
CN(CCOc1ccc(Br)cc1)CC(=O)Nc1cccc(S(=O)(=O)NC2=NCCC2)c1 18.8%
CN(C(=O)CSc1cccc[n+]1[O-])C1CCCCC1 1.33%
COc1ccc(CCNC(=O)c2cc3sccc3n2C)cc1OC 20.4%
COc1ccc(C(=O)COC(=O)C(O)c2ccccc2)c(OC)c1 (stereo unspecified) 3.45%
CSc1ncccc1C(=O)NCC(c1ccco1)N1CCCCC1 (stereo unspecified) 1.61%
CC(C)(C)OC(=O)C[C@@H]1C/C=C\C[C@H](CC(=O)N[C@@H](CO)Cc2ccccc2)C(=O)N[C@H](Cc2ccccc2)COC1=O 4%
COc1cc(OC)c(C(=O)NNC(=O)c2ccccc2-n2cccc2)cc1OC 10.5%
COc1ccc(CCNC(=O)C(=O)NCC2CCCN2S(=O)(=O)c2cccs2)cc1OC (stereo unspecified) 17.3%
